# Assay outcomes as filed in PubChem BioAssay.
# eIF4H FP inh: human eIF4H binding inhibitors, primary screen, translation initiation inhibitor project, biochemical, uHTS, fluorescence polarization | AID 2012, 2009 | eIF4H fluorescence polarization binding assay | inhibition, % at 35 µM | actives 0.94% (n = 290,000);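 further: calls also rest on retests at 20 µM and on dose response follow-up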
# PERK inhibitor: block of dimerizer-induced PERK translation repression, primary screen, PERK inhibitor project, CHO PERK-DD cells, SEAP luminescence, HTS; CHO PERK-DD fusion, SEAP luminescence translation reporter; actives 0.17% (n = 220,000); inhibition, % at 5.6 µM;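 active means inhibition above the mean inhibition of all tested compounds plus 3 SD, set separately per screening campaign, cut at about 2.9% in these data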;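 further: PERK kinase domain activated by AP20187 dimerizer at 100 nM; 0% = DMSO with dimerizer and 100% = rapamycin at 8.4 µM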
# MLLE-PAM2 inh: inhibitors of PABP1 MLLE–PAM2 peptide binding, primary screen, biochemical, fluorescence polarization, FITC-PAM2, GST-MLLE; Polyadenylate-binding protein 1 (Homo sapiens), P11940; inhibition, % at 20 µM; actives 0.36% (n = 360,000); AID 588489, 2011; in the data active means inhibition above about 35%, passing the limit was not always enough;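 further: plate controls were DMSO wells with GST-MLLE for no effect and wells lacking GST-MLLE protein for full effect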
# Target sequence (P11940 whole entry, looked up): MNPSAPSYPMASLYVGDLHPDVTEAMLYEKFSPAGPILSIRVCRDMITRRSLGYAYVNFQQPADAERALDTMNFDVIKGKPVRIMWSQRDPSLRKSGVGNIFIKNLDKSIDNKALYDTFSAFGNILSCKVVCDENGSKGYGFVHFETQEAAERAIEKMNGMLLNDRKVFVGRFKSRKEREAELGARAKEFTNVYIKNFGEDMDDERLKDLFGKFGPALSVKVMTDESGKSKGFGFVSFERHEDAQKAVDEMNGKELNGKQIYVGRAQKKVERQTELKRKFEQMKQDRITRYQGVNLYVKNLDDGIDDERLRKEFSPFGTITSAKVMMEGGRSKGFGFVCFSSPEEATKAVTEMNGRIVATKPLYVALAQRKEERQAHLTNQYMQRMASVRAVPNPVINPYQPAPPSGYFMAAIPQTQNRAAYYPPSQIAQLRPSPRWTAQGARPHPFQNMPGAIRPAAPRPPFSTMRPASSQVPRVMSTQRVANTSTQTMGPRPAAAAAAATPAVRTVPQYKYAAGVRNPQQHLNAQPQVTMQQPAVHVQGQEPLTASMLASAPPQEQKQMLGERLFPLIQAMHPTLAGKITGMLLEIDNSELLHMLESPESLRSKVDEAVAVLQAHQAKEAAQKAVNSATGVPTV
# PABP FP inh: PABP poly(A) RNA binding inhibitors, primary screen, biochemical, fluorescence polarization, uHTS | inhibition, % at 35 µM | actives 1% (n = 290,000);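 further: calls also rest on retests at 20 µM and on dose response follow-up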
# eIF4E-4G inh: eIF4E–eIF4G protein interaction inhibitors, primary screen, biochemical, uHTS, TR-FRET, eIF4GI fragment | Eukaryotic translation initiation factor 4E (Mus musculus) + Eukaryotic translation … | TR-FRET eIF4E-eIF4GI(517-606) binding, 2 h | inhibition, % at 21.7 µM | actives 0.37% (n = 220,000) | AID 782, 2007;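 active means inhibition above about 30%, limit read from the data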;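 further: 0% = full FRET control wells and 100% = background wells lacking eIF4GI fragment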
# * hit, by the source's call; ? = inconclusive; / = no result shown; + = active, no number; [ ] = another dose, or the depositor's remark. An excerpt weighted towards active compounds, which were near 1.6% of everything screened. Unless noted, how the calls were made is not given here.
SMILES,eIF4H FP inh,PERK inhibitor,MLLE-PAM2 inh,PABP FP inh,eIF4E-4G inh
COc1ccc(/C=C(/CC(=O)Nc2ccccc2)c2nc3ccccc3s2)cc1,3.9,0.7,-36.6,11.6,-2.2
COc1ccc(OC)c(Cc2nnc(CCC(=O)NCc3ccc(C)s3)o2)c1,-5.3,3.3*,-12.1,-4.8,4.3
COc1ccc(C2C(C#N)=C(N)Oc3cc(O)ccc32)cc1Cl (stereo not drawn),-3.3,/,-76.2,14.1,/
C[N+]1(CC(=O)OCCCC2CCCCC2)CCCC1,-9.0,-0.1,-118.8,54.6*,-3.5
CCN(CC)S(=O)(=O)c1ccc(/C(O)=C2/C(=O)C(=O)N(CCOC)C2c2ccccc2)cc1 (stereo not drawn),5.7,0.4,5.2,2.4,-4.2
CC(=O)c1c(Cl)nc2cccc3c2c1-c1ccccc1C3=O,-1.5,/,50.0*,6.0,/
O=C1NC(=S)N/C1=C/c1cccn1-c1ccc([N+](=O)[O-])cc1,83.5*,0.4,-6.5,6.9*,23.4
CCCC(=O)N(Cc1cc(=O)[nH]c2ccccc12)c1ccccc1,7.5,/,7.4,15.2,/
COc1ccccc1NC(=O)COc1ccc(/C=N/NC(=O)CSCc2ccc(Cl)cc2)cc1,-3.6,3.3*,-1.0,-5.7,-31.2
C=C(C)C(=O)Nc1cccc(C2=NOC3(C2)C[C@@H](C(N)=O)N(C(=O)c2cc([N+](=O)[O-])cc([N+](=O)[O-])c2)C3)c1 (stereo partly drawn),88.8,/,-3.6,43.2,-3.4
Cc1ccc(/C=C2/NC(=O)N(Cc3ccccc3)C2=O)s1,?,-0.7,-63.7,?,-4.9
O=C(O)CN1C(=O)/C(=C\c2cc(Br)ccc2OCc2ccc(Cl)cc2Cl)SC1=S,88.5*,/,12.3,63.4*,/
N#C/C(=C/c1ccccc1[N+](=O)[O-])C(=O)NCc1ccco1,63.1*,0.9,19.8,9.5*,0.9
CC(C)C(=O)N(c1ccc2oc(=O)sc2c1)S(=O)(=O)c1cccs1,-1.1,0.6,44.5*,6.1,-1.4
N#Cc1c(N)nc(SCC(=O)C23CC4CC(CC(C4)C2)C3)c(C#N)c1-c1ccc(Cl)cc1,7.4,0.6,-76.8,-9.2,-42.2
CN(C)N1C(=O)/C(=C/c2ccco2)SC1=Nc1ccccc1,/,/,11.0,/,/
CCOc1ccc(NCC(=O)N/N=C/C=C/c2ccccc2)cc1,-0.7,-1.2,-21.9,1.3,4.8
O=C(O)c1cc(-c2ccc(/C=c3\sc4nc5ccc(Br)cc5n4c3=O)o2)ccc1Cl,55.2*,/,/,53.9*,/
CC1=CCC(C(=O)O)C(C(=O)NC2CCCCC2)C1 (stereo not drawn),70.3*,/,5.8,13.3,/
CCCOc1ccc(C(=O)Nc2cc(S(=O)(=O)N3CCOCC3)ccc2N2CCOCC2)cc1,/,/,-10.4,/,/
CC(=O)COc1ccc2cc(-c3ccccc3)c(=O)oc2c1,-5.0,/,-3.2,1.2,/
Cc1cc(C)cc(NC(=O)c2ccc(NC(=O)c3ccco3)cc2)c1,6.7,/,-4.7,1.5,/
Cn1c(CCC(=O)O)nc2cc(S(=O)(=O)N3CCCCC3)ccc21,/,/,39.0*,/,/
CCn1cc(C(=O)N[C@@H](C)C(=O)OC)c(=O)c2cc3c(cc21)OCO3,-5.1,/,13.4,-5.9,/
CC(C)CS(=O)(=O)C1=NN2C(=N)/C(=C\c3ccc(OC(=O)c4ccco4)cc3)C(=O)N=C2S1,66.5*,/,-20.1,60.7*,/
O=C(C1CCN(C2CCN(C/C=C/c3ccccc3)CC2)CC1)N1CCOCC1,56.2*,0.9,-7.9,3.0*,0.1
CN1C/C(=C\c2ccc(N3CCOCC3)cc2)C(=O)/C(=C/c2ccc(N3CCOCC3)cc2)C1,77.6*,-0.6,-133.2,+,0.7
